Screens: PubChem BioAssay, Sanford-Burnham Center for Chemical Genomics
Hits are enriched below; roughly 28% of the tested compounds scored in any of these assays.
Mac1 fbg inh = inhibitors of CD11b/CD18 adhesion to fibrinogen, primary screen, K562 cells, luminescence; Integrin beta-2 (Homo sapiens) + Integrin alpha-M (Homo sapiens), P05107+P11215; ATPlite luminescence; Mn2+ added to activate the integrin; inhibition, % at 10 µM; 0.54% of 93,000 active; AID 1497, 2009;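 active = primary inhibition of 50% or more at 10 µM, then 40% or more on retest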
Target sequence (P05107 whole entry, looked up, other chains not shown): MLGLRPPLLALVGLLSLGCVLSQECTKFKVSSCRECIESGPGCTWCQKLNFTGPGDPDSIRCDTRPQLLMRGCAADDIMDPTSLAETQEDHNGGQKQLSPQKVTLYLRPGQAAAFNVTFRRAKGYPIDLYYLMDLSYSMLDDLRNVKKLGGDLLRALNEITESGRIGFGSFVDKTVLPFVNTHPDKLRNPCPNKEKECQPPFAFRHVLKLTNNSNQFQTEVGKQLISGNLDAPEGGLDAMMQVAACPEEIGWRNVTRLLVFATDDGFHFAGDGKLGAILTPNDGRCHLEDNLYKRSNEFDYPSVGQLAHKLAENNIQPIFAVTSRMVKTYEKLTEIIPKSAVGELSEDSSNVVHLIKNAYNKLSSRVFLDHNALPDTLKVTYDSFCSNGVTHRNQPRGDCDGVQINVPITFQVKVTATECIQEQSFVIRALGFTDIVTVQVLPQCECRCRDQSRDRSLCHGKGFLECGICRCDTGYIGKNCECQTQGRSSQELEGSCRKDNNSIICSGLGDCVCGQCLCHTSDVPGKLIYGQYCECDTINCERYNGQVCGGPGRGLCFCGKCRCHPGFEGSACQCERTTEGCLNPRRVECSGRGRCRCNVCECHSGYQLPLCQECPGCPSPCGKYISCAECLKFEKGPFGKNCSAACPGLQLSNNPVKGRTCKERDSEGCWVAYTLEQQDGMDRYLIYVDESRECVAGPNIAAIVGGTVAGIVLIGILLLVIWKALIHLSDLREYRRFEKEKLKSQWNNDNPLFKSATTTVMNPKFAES
Mac1 fbg enh = enhancers of CD11b/CD18 adhesion to fibrinogen, primary screen, K562 cells, luminescence. activation, % at 10 µM. AID 1499, 2009. ATPlite luminescence. Integrin beta-2 (Homo sapiens) + Integrin alpha-M (Homo sapiens), P05107+P11215. 0.07% of 93,000 active;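 active = 10 µM primary screen giving 50% or more activity, confirmed by 40% or more on retest at that dose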
CYP2C19 activ = human CYP2C19 activators, primary screen, biochemical, luminescence | Cytochrome P450 2C19 (Homo sapiens), P33261 | recombinant CYP2C19, luciferin-H EGE luminescence; active compounds read high; 0 = fully inhibited enzyme, 1 = untreated enzyme | activation factor at 5 µM | 96,000 tested, under 10 active | AID 1025, 2008;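 active = activation factor of at least 2 at 5 µM in the primary screen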;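 note: 0 = wells with 2.5 mM tranylcypromine and 1 = vehicle-only wells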
CYP2C9 activ = human CYP2C9 activators, primary screen, biochemical, luminescence; Cytochrome P450 2C9 (Homo sapiens), P11712; recombinant CYP2C9, luciferin-H conversion; active compounds read high; factor 1 = untreated enzyme, 0 = blocked; activation factor at 5 µM; 1.4% of 96,000 active; AID 1024, 2008;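 active = activation factor of 2 or more for CYP2C9 at a 5 µM dose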;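 note: 0 = sulfaphenazole-blocked wells and 1 = vehicle-only wells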
CYP2C9 inh = blockers of cytochrome P450 2C9 activity – biochemical, luminescence, ADME assay, primary screen; inhibition, % at 5 µM; AID 777, 2007; 20% of 96,000 active; CYP2C9 Supersomes, luciferin-H conversion;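 active = blocking of liver enzyme CYP2C9 beyond about 50% at 5 µM, limit read from the data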
CYP2C19 inh = blockers of cytochrome P450 2C19 activity – biochemical, luminescence, ADME assay, primary screen; P33261; CYP2C19 Supersomes, luciferin-H EGE luminescence, 30 min; inhibition, % at 5 µM; 21% of 96,000 active;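 active = CYP2C19 inhibition above a set limit at 5 µM in the primary screen, cut at about 50% in these data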;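 note: plate controls were negative control wells for no effect and 2.5 mM tranylcypromine positive control for full effect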
The depositor's hits bear a star; nt = no result shown.

SMILES | Mac1 fbg inh | Mac1 fbg enh | CYP2C19 activ | CYP2C9 activ | CYP2C9 inh | CYP2C19 inh
CCOC(=O)N1CCN(C(=O)COc2ccc(S(=O)(=O)NC3CCCCC3)cc2C)CC1 | nt | nt | 1 | 0.6 | 42.1 | -1.7
COc1ccc(C(=O)/C(=C/c2cccs2)c2nc3ccccc3o2)cc1 | 3.5 | -5.5 | 0.7 | 0.3 | 68.6* | 26.0
c1ccc(CCn2nnnc2CN2CCCc3ccccc32)cc1 | -28.0 | -3.9 | 0 | 0.3 | 67.0* | 96.3*
O=C(CSc1ncn(-c2ccccc2)n1)N1CCc2ccccc21 | -19.8 | 5.1 | 0.7 | 0.9 | 7.3 | 26.7
O=C(NCC1COc2ccccc2O1)C1CCCN(S(=O)(=O)c2cccc3nsnc23)C1 (centres undefined) | nt | nt | 0.5 | 0.4 | 61.0* | 53.9*
Cc1noc(C)c1COC(=O)c1cccnc1SCC(=O)Nc1ccc2c(c1)OCO2 | -3.6 | 1.0 | 0.7 | 0.3 | 74.0* | 28.4
C=CCNC(=O)c1ccc(N(C)S(=O)(=O)c2ccc(OC)cc2)cc1 | 8.1 | 1.4 | 0.3 | 0.1 | 86.2* | 73.0*
C=CCn1cnc2c(c1=O)c1nc3ccccc3nc1n2Cc1ccccc1 | -5.0 | 1.7 | 1 | 1.1 | -9.4 | 0.0
COc1cc(NS(=O)(=O)c2ccc(NS(=O)(=O)c3ccccc3)cc2)nc(OC)n1 | -1.0 | 1.5 | 1 | 0.2 | 77.8* | 4.9
COC(=O)[C@H](Cc1ccccc1)NC(=O)NCc1cccs1 | 22.2 | -2.6 | 0.4 | 0.8 | 19.8 | 62.9*
O=C(Nc1ncc(Br)s1)C1CCCN1S(=O)(=O)c1cccc2cccnc12 (centres undefined) | -9.0 | 14.0 | 0.9 | 0.6 | 40.0 | 14.3
CC(=O)Nc1ccc(S(=O)(=O)NCc2ccc3[nH]c(C)cc3c2)cc1 | -10.0 | -2.1 | 0.6 | 0.2 | 84.6* | 43.8
CCOc1ccccc1N=c1oc2cc(O)ccc2cc1C(=O)NCC1CCCO1 (centres undefined) | -2.1 | 1.7 | 1 | 0.5 | 53.4* | 1.8
CC(=O)N1CCN(S(=O)(=O)c2ccc(S(=O)(=O)NCC(C)C)cc2)CC1 | 0.3 | 0.6 | 1.1 | 1.1 | -8.6 | -14.0
O=C(CNC(=O)OCc1ccccc1)NCC(=O)N1CCCC1C(=O)OCc1ccccc1 (centres undefined) | 3.0 | -1.2 | 1 | 0.9 | 5.0 | -0.5
CCN(CC(=O)Nc1c(C(=O)OC)[nH]c2ccccc12)c1ccc2c(c1)OCO2 | 2.8 | -5.9 | 0.5 | 0.3 | 70.4* | 50.2*
O=C(OCC(=O)N1CCC(Cc2ccccc2)CC1)c1ccc[nH]c1=O | -4.1 | 1.0 | 1 | 0.9 | 14.4 | 0.8
Cc1ccccc1NC(=O)c1ccc(CN2CCC(Cc3ccccc3)CC2)cc1 | nt | nt | 0.8 | 0.7 | 27.2 | 17.8
Cn1cc(SCC(=O)O)c2ccccc21 | -4.2 | 2.2 | 1 | 1 | 3.0 | 3.1
Cc1cccc(NS(=O)(=O)c2cnc(Cl)c(Br)c2)n1 | 3.9 | 2.1 | nt | nt | nt | nt
C=CCSC1=C(C#N)C(c2ccc(C(C)C)cc2)CC(=O)N1 (centres undefined) | 2.6 | 1.0 | 0.3 | 0.2 | 81.5* | 73.7*
CC(=O)C1=C(C)NC(C)=C(C(C)=O)C1c1ccc(-c2ccccc2Cl)o1 | -3.2 | -1.2 | 0.1 | 0 | 97.2* | 85.9*
Cc1noc(C)c1COC(=O)c1ccc2c(c1)OCO2 | -14.7 | 10.5 | 0.6 | 0.6 | 36.5 | 36.4
Cc1cc2ccccc2n1CCNC(=O)Cc1ccccc1 | -13.8 | 4.1 | 0 | 0.2 | 81.4* | 96.2*
Cc1ccc(/C=N/c2sc3c(c2C#N)CCC3)o1 | nt | nt | 1 | 0.8 | 23.3 | 3.7
SMILES | Mac1 fbg inh | Mac1 fbg enh | CYP2C19 activ | CYP2C9 activ | CYP2C9 inh | CYP2C19 inh
COc1ccc(S(=O)(=O)c2ccc(OC)cc2)cc1 | -0.5 | -1.5 | 0 | 1.3 | -33.6 | 99.1*
O=C(COC(=O)C1=COCCO1)NCCCc1ccccc1 | -6.0 | 2.8 | 0.6 | 0.8 | 16.6 | 40.1
Cc1nc2scc(-c3ccco3)c2c(=O)n1/N=C/N(C)C | -5.2 | -0.5 | 0.4 | 0.8 | 20.3 | 64.8*
Cc1c(C#N)c2ccccc2n1CC(=O)N1CCCc2ccccc21 | -2.2 | 1.6 | 0.7 | 0.1 | 91.9* | 32.2
COc1ccc(C(OC(=O)c2ccco2)C(=O)NCc2ccco2)cc1 (centres undefined) | -7.0 | -1.0 | 0.9 | 0.8 | 19.9 | 13.1
COc1ccnc(N=CNOCc2ccc(F)cc2Cl)c1C#N | -2.1 | 1.8 | 0.6 | 0.9 | 9.6 | 38.8
CCCN(Cc1cc2ccc(C)cc2[nH]c1=O)C(=O)c1ccccn1 | -18.9 | 0.3 | 0.8 | 1 | 4.8 | 16.5
COc1ccc(CNC(=O)c2cnc3n(c2=O)CCS3)cc1 | -4.2 | -1.8 | 0.8 | 0.9 | 9.9 | 23.3
Cc1cc(NC(=O)C2CCN(S(=O)(=O)c3cnc[nH]3)CC2)ccc1Br | -15.3 | -2.8 | 0.5 | 0.2 | 79.4* | 45.1
CCOC(=O)c1c(NC(=O)CN2CCOCC2)sc2c1CCCC2 | 11.1 | -1.3 | 0 | 0 | 100.3* | 99.0*
O=C(Nc1cccc(-c2nc3ccccc3[nH]2)c1)c1ccco1 | -0.6 | 3.1 | 0.2 | 0.3 | 71.9* | 82.4*
Cc1cc2ccccc2n1CCNC(=O)C(C)C | -50.7 | -2.8 | 0.5 | 0.9 | 7.9 | 50.4*
CC(C)CC(=O)Nc1cc(NC(=O)CC(C)C)cc(C(=O)NC(C)(C)C)c1 | 4.8 | -9.7 | 0.8 | 0.8 | 22.0 | 19.9
Nn1c(SCC(=O)NCc2ccc3c(c2)OCO3)nnc1C1CC1 | -11.8 | -1.2 | 0.9 | 0.7 | 28.9 | 11.3
Cc1csc(SC(C)C(=O)Nc2ccc(Cl)cn2)n1 (centres undefined) | -20.4 | -3.2 | 0.6 | 0.7 | 26.0 | 38.0
OCCN=C(c1ccccc1)C12CN3CN(CN(C3)C1)C2 | 1.5 | -1.2 | 1.1 | 1 | -4.5 | -6.5
COc1ccc(-c2c3c(nc4sc5c(=O)[nH]c(C)nc5c24)CCC3)cc1 | 1.9 | -4.4 | 1.1 | 0.4 | 56.6* | -5.3
O=C(CSc1nc2cc(Cl)ccc2o1)c1cccs1 | 0.0 | -4.2 | 0.4 | 0.4 | 60.2* | 57.6*
CC1(C)CC(=O)C=C(Nc2ccccc2F)C1 | -4.1 | -1.6 | 0.5 | 0.8 | 17.0 | 49.2
O=C(COc1ccc(S(=O)(=O)NC2CCCCC2)cc1Cl)Nc1ccc2c(c1)OCO2 | 4.4 | 0.6 | 0.5 | 0.1 | 87.1* | 49.8
